# Test results as given in the antibiotic and cytotoxicity screens of Wong et al. (2023).
# Among all 39,000 compounds or so, about 3,300 (8.5%) were called active. The full list was thinned out, with actives kept by preference.
# System: HepG2
# Test: cytotoxicity call (relative viability < 0.9)
# Settings: 10 µM
row,SMILES,cytotoxicity call
1,Nc1ncnc2c1ncn2[C@@H]1O[C@H](COP(=O)(O)O)[C@@H](O)[C@H]1O,inactive
2,C[C@H]1CCCCO[C@H](CN(C)C(=O)CCC(F)(F)F)[C@@H](C)CN([C@@H](C)CO)C(=O)c2cc(NC(=O)Cc3ccccc3)ccc2O1,active
3,C[C@@H]1CCCCO[C@H](CN(C)Cc2ccc(C(F)(F)F)cc2)[C@@H](C)CN([C@H](C)CO)C(=O)c2cc(NC(=O)Nc3ccc(F)cc3)ccc2O1,inactive
4,Cc1ccc(S(=O)(=O)N(C)C[C@H]2Oc3ccc(NC(=O)NC(C)C)cc3CC(=O)N([C@H](C)CO)C[C@@H]2C)cc1,inactive
5,COc1ccc(S(=O)(=O)N(C)C[C@H]2Oc3ccc(NS(=O)(=O)c4ccccc4)cc3CC(=O)N([C@H](C)CO)C[C@@H]2C)cc1,inactive
6,COc1ccc(S(=O)(=O)N(C)C[C@H]2Oc3ccc(NC(=O)C4CC4)cc3CC(=O)N([C@@H](C)CO)C[C@@H]2C)cc1,inactive
7,CCC(=O)c1ccc(O)cc1,inactive
8,O=C(OC1Cc2c(O)cc(O)cc2OC1c1cc(O)c(O)c(O)c1-c1c(C2Oc3cc(O)cc(O)c3CC2OC(=O)c2cc(O)c(O)c(O)c2)cc(O)c(O)c1O)c1cc(O)c(O)c(O)c1 (configuration not stated),inactive
9,C[C@H]1CN([C@@H](C)CO)C(=O)c2cccc(NC(=O)c3nc4ccccc4s3)c2O[C@@H]1CN(C)C(=O)Nc1ccc(C(F)(F)F)cc1,inactive
10,CC(=O)N[C@@H]1[C@@H](Oc2ccc(C(C)=O)cc2)O[C@H](CO)[C@H](O)[C@@H]1O,inactive
11,COc1cccc(-c2cccc(-c3nc(C(=O)NCC(F)(F)F)cc4c3[C@@H](CCO)N([S@](=O)C(C)(C)C)C4)c2)c1,inactive
12,C[C@@H]1CCCCO[C@H](CN(C)Cc2ccc3c(c2)OCO3)[C@H](C)CN([C@@H](C)CO)C(=O)c2cc(NC(=O)Nc3ccc(F)cc3)ccc2O1,active
13,O=C(O)CCN=C1NC(=O)CS1,active
14,C[C@H](CO)N1C[C@H](C)[C@@H](CN(C)Cc2ccc(C(=O)Nc3ccccc3N)cc2)Oc2c(NC(=O)c3nc4ccccc4s3)cccc2C1=O,active
15,C[C@@H]1CCCCO[C@H](CN(C)Cc2ccc3c(c2)OCO3)[C@H](C)CN([C@H](C)CO)C(=O)c2cc(NC(=O)Nc3ccc4c(c3)OCO4)ccc2O1,active
16,CO[C@@H]1CN(C)C(=O)c2cc(NC(=O)Nc3cccc(Cl)c3)ccc2OC[C@@H](C)N(C(=O)Nc2c(C)noc2C)C[C@@H]1C,inactive

row,SMILES,cytotoxicity call
1,COc1ccc(CN(C)C[C@H]2OCCCC[C@@H](C)Oc3ccc(NS(=O)(=O)c4cccs4)cc3C(=O)N([C@H](C)CO)C[C@@H]2C)cc1,inactive
2,CCCNC(=O)Nc1ccc2c(c1)C(=O)N(C)C[C@@H](OC)[C@@H](C)CN(C(=O)C1CCOCC1)[C@@H](C)CO2,inactive
3,CO[C@H]1CN(C)C(=O)c2cc(NS(C)(=O)=O)ccc2OC[C@@H](C)N(C(=O)CN(C)C)C[C@@H]1C,inactive
4,C[C@@H]1CCCCO[C@H](CN(C)Cc2ccc(C(F)(F)F)cc2)[C@H](C)CN([C@@H](C)CO)C(=O)c2cc(NC(=O)Nc3ccc(F)cc3)ccc2O1,active
5,COc1ccccc1C#Cc1ccc2c(c1)O[C@H](CN(C)Cc1cccnc1)[C@H](C)CN([C@H](C)CO)S2(=O)=O,inactive
6,C[C@@H]1CN([C@H](C)CO)C(=O)c2cc(NC(=O)c3ccncc3)ccc2O[C@@H](C)CCCCO[C@H]1CN(C)C(=O)Nc1cccc2ccccc12,inactive
7,O=C(C1=C[C@@H](c2ccc(Br)cc2)C[C@@H](OCc2ccc(CO)cc2)O1)N1CCN(Cc2ccccc2)CC1,inactive
8,CC(C)N1C[C@@H](C)[C@H](CN(C)S(=O)(=O)c2ccc(F)cc2)OCCCC[C@H](C)Oc2ccc(NC(=O)Nc3ccccc3)cc2C1=O,inactive
9,Cc1noc(C)c1S(=O)(=O)Nc1ccc2c(c1)C(=O)N([C@@H](C)CO)C[C@H](C)[C@@H](CN(C)C(=O)Nc1ccccc1)O2,inactive
10,Cc1noc(C)c1S(=O)(=O)N(C)C[C@@H]1OCc2cn(nn2)CCCC(=O)N([C@H](C)CO)C[C@@H]1C,inactive
11,Nn1c([C@@H](O)c2ccccc2)n[nH]c1=S,inactive
12,COCC(=O)Nc1ccc2c(c1)C(=O)N(C)C[C@@H](OC)[C@H](C)CN(Cc1ccccc1F)[C@H](C)CO2,inactive
13,COc1ccc(-c2cccc(-c3nc(C(=O)NCC(F)(F)F)cc4c3[C@@H](CCO)N([S@](=O)C(C)(C)C)C4)c2)cc1,inactive
14,CNCCC(Oc1ccccc1C)c1ccccc1.Cl (configuration not stated),inactive
15,Cc1ccc(OC(=O)n2c3ccccc3c3ccccc32)cc1,inactive
16,Cc1ccc(S(=O)(=O)N(C)C[C@H]2OCCCC[C@@H](C)Oc3ccc(NC(=O)C4CCCCC4)cc3C(=O)N([C@@H](C)CO)C[C@H]2C)cc1,inactive
